# An excerpt weighted towards active compounds, which were near 8.7% of everything screened.
# BAZ2B inh: inhibitors of human BAZ2B bromodomain; Q9UIF8; AlphaScreen BAZ2B-H3K14Ac peptide displacement; Potency, µM (titrated, usually from 114 µM), most hits filed as inhibitors; actives 4.4% (n = 360,000); AID 504333; further: nearly all actives have a fitted effect of over 60% in size
#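 In this displacement format the biotinylated H3(5-23) peptide acetylated at Lys14 serves as ligand at 50 nM, with BAZ2B at 50 nM in PBS pH 7.4 containing 0.01% Tween-20. Donor and acceptor beads are 10 ug/mL final.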
# G9a inh: G9a (human) methyltransferase inhibition | Q96KQ7 | Potency, µM (highest dose often 102 µM), usual class: inhibitors | AID 504332 | G9a H3K9 monomethylation, AlphaScreen, 2 h | actives 8.8% (n = 350,000); further: nearly all actives have a fitted effect of over 75% in size
# Target sequence (Q96KQ7 913-1193 limits assumed): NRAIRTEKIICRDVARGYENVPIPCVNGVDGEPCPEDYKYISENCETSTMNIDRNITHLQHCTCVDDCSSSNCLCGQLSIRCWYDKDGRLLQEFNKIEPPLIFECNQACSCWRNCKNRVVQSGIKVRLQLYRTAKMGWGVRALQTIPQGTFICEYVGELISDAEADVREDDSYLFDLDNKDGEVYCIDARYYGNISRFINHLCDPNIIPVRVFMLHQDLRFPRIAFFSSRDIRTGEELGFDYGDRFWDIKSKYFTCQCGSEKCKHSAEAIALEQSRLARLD
#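 Step 1: enzyme (final 20 nM) with compound, 15 min RT. Step 2: substrate peptide 500 nM and SAM 20 uM, 2 h RT. Step 3: anti-H3K9me1 antibody and AlphaScreen beads, 10 min, then plate read.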
# ALOX12 inh: ALOX12 (human) lipoxygenase inhibition. purified 12hLO, xylenol orange hydroperoxide absorbance. Potency, µM (titrated, usually from 108 µM), most hits filed as inhibitors. actives 1.1% (n = 580,000). AID 1671190
#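 Purified human 12hLO at 150 nM in 25 mM Hepes, 0.01% Triton X-100, pH 7.0, preincubated 15 min at room temperature with compound. Reaction started with 40 uM arachidonic acid, 30 min at room temperature. Hydroperoxide measured by Fe-xylenol orange, 573/405 nm absorbance ratio.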
# JMJD2A Tudor: JMJD2A Tudor domain (human) inhibition; Potency, µM (top dose mostly 114 µM), usual class: inhibitors; AlphaScreen JMJD2A-Tudor / H3K4me3 peptide binding; O75164; actives 4.4% (n = 390,000); further: nearly all actives have a fitted effect of over 50% in size
# Sfp PPTase inh: inhibitors of Bacillus subtilis Sfp phosphopantetheinyl transferase; Q9F4F7; Biochemical Sfp PPTase activity, qHTS; Potency, µM, usual class: inhibitors; actives 3.5% (n = 310,000);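 further: the enzyme is Sfp with the accession as filed and its product quenches rhodamine fluorescence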
#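 Buffer: 50 mM Hepes-Na pH 7.6, 10 mM MgCl2, 0.01% Nonidet P-40, 0.01% BSA. Enzyme 15 nM, pre-exposed to compound 15 min; substrates then added and fluorescence change tracked over 30 min.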
# HP1b chromo inh: blocks HP1-beta chromodomain binding to methylated histone tails | P83916 | AlphaScreen HP1-beta / biotin-H3K9me3 peptide binding | Potency, µM (series often up to 114 µM), usual class: inhibitors | actives 0.56% (n = 390,000); further: nearly all actives have a fitted effect of over 70% in size
# Target sequence (P83916 whole entry, looked up): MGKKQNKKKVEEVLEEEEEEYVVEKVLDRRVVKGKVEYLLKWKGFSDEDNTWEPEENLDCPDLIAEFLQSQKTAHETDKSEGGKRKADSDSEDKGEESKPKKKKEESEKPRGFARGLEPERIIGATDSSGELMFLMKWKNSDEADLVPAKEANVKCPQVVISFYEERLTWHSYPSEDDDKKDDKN
#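 Compound inhibition of the preformed complex between 50 nM HP1-beta and 50 nM biotinylated H3K9me3 peptide was read by AlphaScreen. Buffer was PBS pH 7.4 with 0.01% Tween-20. Incubations ran 30 min at room temperature, with 10 ug/mL donor/acceptor beads.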
# Numbers stand for hits; – = inactive; ? = inconclusive; · = not tested or not shown; ! = a repeat was not active; [ ] = remark or other dose. The call rests on the fitted dose curve; in most records, active means well fitted curve in the direction sought with a large enough effect; inconclusive means small, poorly fitted or top-dose-only effect, or another doubt; inactive means no such curve, though single readings can be large; an effect the other way counts as inactive or inconclusive.
SMILES,BAZ2B inh,G9a inh,ALOX12 inh,JMJD2A Tudor,Sfp PPTase inh,HP1b chromo inh
CCc1c(C(=O)N2CCCN(C)C3(CCN(C)CC3)C2)csc1C,·,·,–,·,·,·
CCC(CO)Oc1cc(NCc2cc(C)cc(C)c2)c2ncn(C(C)C)c2c1 (centres undefined),·,·,–,?,·,–
Fc1cccc(Oc2ccc(CNc3ncccn3)cn2)c1,·,·,–,·,·,·
CCC(C)Nc1nc(N)c([N+](=O)[O-])c(N2CCCCCC2)n1 (centres undefined),50µM,–,–,?,–,–
COc1cccc(CN(Cc2ccco2)C(c2ccc(F)cc2)c2nnnn2C(C)(C)C)c1 (centres undefined),–,50.1µM,–,–,–,–
CNC(=O)N1CCC(C2CCN(C(=O)c3cn[nH]c3)C2)CC1 (centres undefined),·,·,–,·,·,·
Cc1noc(-c2ccccc2OCC(=O)Nc2ccccc2[N+](=O)[O-])n1,–,?,–,–,·,–
CCc1ccc(C(O)(c2ccccc2OC)C(CN2CCOCC2)c2ccccc2)cc1 (centres undefined),·,44.7µM,–,–,–,–
OCCC1CN(Cc2cccn2-c2ccccn2)CCN1Cc1cccs1 (centres undefined),·,·,–,·,·,·
CCOCCCNC(=O)NC1CCN(c2ccc(OC)cc2)C1=O (centres undefined),·,·,–,·,·,·
O=C(CN1CC[n+]2c(-c3cccs3)csc21)c1ccc(-c2ccccc2)cc1,–,·,?,–,–,–
Oc1sc(C=Nc2ccc(F)cc2)c2ccccc12,–,?,–,–,14.1µM,–
Cc1cc(C)c(C(=O)N2CCCC(Nc3ccc(F)cc3)C2)o1 (centres undefined),?,79.4µM,–,–,–,–
Cn1c(SCC(=O)N2CCN(Cc3ccccc3)CC2)nnc1-c1ccncc1,–,11.2µM,–,–,–,–
Cc1cc(C2=NNC(=NC3CC3)SC2)c(C)n1-c1ccccc1,?,28.2µM,–,?,–,–
CC(C)(C)c1[nH]nc2c1C(c1ccco1)C(C#N)=C(N)O2 (centres undefined),?,?,–,–,–,–
Cc1cc(C)nc(Nc2nc3ccccc3o2)n1,–,–,–,–,–,–
Clc1ccc(-c2ccc(SCc3ccccn3)nn2)cc1,–,–,–,–,–,–
Cc1ccc(OCc2nc(C#N)c(N3CCCCC3)o2)cc1,28.2µM,39.8µM,–,?,–,?
O=C(CN1C(=O)NC2(CCCC2)C1=O)Nc1cc(C(F)(F)F)ccc1N1CCCCC1,–,45µM,–,–,·,–
COc1cccc(NC(=S)NN=C2CCCCCC2)c1,56µM,10µM,?,?,–,–
CCOc1ccc(NC(=S)/C(=C(\[O-])c2ccc(C)c([N+](=O)[O-])c2)[n+]2ccccc2)cc1,?,?,·,–,–,–
CC(C)C1=C2OC(N)=C(C#N)C(C#N)=C2C(C)CC1 (centres undefined),–,?,–,–,79.4µM,–
O=C(NNS(=O)(=O)c1ccc([N+](=O)[O-])cc1)c1ccccc1,·,·,–,?,·,–
CSCCC(NC(=O)CCNC(=O)c1ccccc1)c1nnc2ccccn12 (centres undefined),·,·,–,·,·,·
SMILES,BAZ2B inh,G9a inh,ALOX12 inh,JMJD2A Tudor,Sfp PPTase inh,HP1b chromo inh
COc1ccc(CCNc2ccc(C)cc2)cc1,?,?,–,40µM,–,?
O=C(NC1CCCC1)C(=O)N1CCN(C(=O)c2cc3ccccc3[nH]2)CC1,·,·,–,·,·,·
CCC(C(=O)NC1CCCCC1)n1c(SCc2cccc(C)c2)nc2ccncc21 (centres undefined),–,50.1µM!,–,–,–,–
O=C(/C=C/c1ccc([N+](=O)[O-])cc1)c1cccnc1,–,?,–,?,17.8µM,–
NC1CCc2nn(CC(=O)N(Cc3ccccc3)Cc3ccco3)c(=O)n2CC1 (centres undefined),·,·,–,·,·,·
CCC(c1nnnn1C1CCCC1)N1CCN(c2ccccc2F)CC1 (centres undefined),–,–[12.7 µM],–,–,–,–
CCc1cc[n+](/C(C(=S)Nc2cccc(C)c2)=C(/[O-])c2ccc(C)c([N+](=O)[O-])c2)cc1,?,40µM,?,–,–,?
O=C(CNC(=O)c1ccccc1)NCCCSc1ccccc1,·,·,–,–,·,–
CCc1c(C)sc2c1c1nc(-c3cccnc3)nn1c(=O)n2CC(=O)N1CCOCC1,·,·,–,·,·,·
CCOc1cc(N2CCOCC2)c(OCC)cc1NC(=O)CN1CCc2ccccc2C1,20µM,–[2.33 µM],?,1.4µM,45µM,?
O=C(Nc1cnc(-c2ccccc2)nc1)C1CCCCC1,·,·,–,·,·,·
CC(C(=O)NC1CCCC1)N(C)Cc1ccc(C(F)(F)F)cc1 (centres undefined),·,·,–,·,·,·
CCC(C)C(NC(=O)OC(C)(C)C)C(=O)NC(Cc1ccccc1)C(N)=O (centres undefined),·,·,–,·,·,·
CCc1ccc2[nH]c(=O)c(CN(CCCN3CCOCC3)C(=O)Nc3ccc(F)cc3)cc2c1,–,–[2.33 µM],–,–,–,–
O=S(=O)(Nc1ccc2c(c1)OCO2)c1ccc(F)c(F)c1,–,–,?,–,·,–
C=CCn1c(SCCOC)nc2c1c(=O)[nH]c(=O)n2C,–,40µM,–,–,?,–
O=C(O)CCCCCCCCCCCl,·,·,–,·,·,·
COc1ccc(C(=O)N2CCCC(c3noc(COc4ccccc4)n3)C2)cn1 (centres undefined),·,·,–,·,·,·
Oc1ccc(-c2cnns2)c(O)c1,–,7.08µM,?,0.794µM,56.2µM,?
Cc1ccc(CNc2nc3ccc(C)cc3n3cnnc23)cc1,–,50.1µM,–,–,?,–
Cn1c(=O)cc2c3c(c(N4CCCCC4)ccc31)C(=O)c1ccccc1-2,10µM,14.1µM,–,35.5µM,–,?
COc1ccc2cc1Nc1ccc(cc1)C[C@H](NCC1CC1)C(=O)N(C)[C@@H](C(=O)Nc1ccccc1)C2,·,·,–,·,·,·
CCOc1cccc2sc(NC(=O)c3ccc(S(=O)(=O)N4CCc5ccccc54)cc3)nc12,–,–,–,–,·,–
C(=N\N1CCN(Cc2ccccc2)CC1)/c1ccc(-c2ccccc2)cc1,–,–,–,–,–,–
NC(=O)C1(C(=O)N2CCc3ncnc(N4CC=CC4)c3CC2)CC1,·,·,–,·,·,·
Cc1ccc(NC(=O)Cn2c(O)c(N=NC(N)=O)c3ccccc32)cc1,–,–,–,–,–,–
CCN1C(=O)CCc2cc(NC(=O)Cc3ccc(F)cc3)ccc21,·,·,–,·,·,·
CC(/C=N/NC(=O)Cc1cccn1C)=C\c1ccco1,?,11µM,–,?,40µM,–
Cc1cc(C)c(S(=O)(=O)N2CCOC2CNC(=O)C(=O)NCCCn2ccnc2)c(C)c1 (centres undefined),13µM,·,–,50µM,–,–
CCOC(=O)c1csc(N/N=C2\CCc3ccccc32)n1,45µM,28µM,?,?,–,–

# Compound activity (PubChem BioAssay)
